# Hit rate of the full screen: of about 39,000 compounds, about 3,300 (8.5%) were called active. The entries come from a sample that favours actives as a whole.
# Test system: HepG2
# Experiment: cytotoxicity call (relative viability < 0.9)
# Conditions: 10 µM
row,Compound,cytotoxicity call
1,Cc1ccc2sc(N(CCCN(C)C)C(=O)c3ccc(S(=O)(=O)N(C)C4CCCCC4)cc3)nc2c1C,active
2,COc1ccccc1NC(=O)N(C)C[C@H]1Oc2cc(Br)ccc2S(=O)(=O)N([C@@H](C)CO)C[C@H]1C,inactive
3,Cc1ccc(S(=O)(=O)N(C)C[C@H]2OCCCC[C@@H](C)Oc3ccc(NC(=O)Nc4ccc(C(F)(F)F)cc4)cc3C(=O)N([C@@H](C)CO)C[C@@H]2C)cc1,active
4,Cc1ccc(S(=O)(=O)Nc2ccc3c(c2)C(=O)N([C@@H](C)CO)C[C@H](C)[C@@H](CN(C)Cc2ccc(C(F)(F)F)cc2)OCCCC[C@@H](C)O3)cc1,active
5,COc1ccccc1CNC(=O)C[C@H]1C[C@H]2c3cc(NC(=O)Nc4ccc(C(F)(F)F)cc4)ccc3O[C@H]2[C@H](CO)O1,inactive
6,NCCC(=O)N[C@@H](Cc1cnc[nH]1)C(=O)O.[Zn+3],inactive
7,Cc1noc(C)c1S(=O)(=O)Nc1ccc2c(c1)CC(=O)N([C@H](C)CO)C[C@@H](C)[C@@H](CN(C)Cc1ccc3c(c1)OCO3)O2,active
8,C[C@@H]1CN([C@@H](C)CO)C(=O)Cc2cc(NS(=O)(=O)c3ccccc3)ccc2O[C@@H]1CN(C)S(=O)(=O)c1ccc(F)cc1,inactive
9,COc1ccc(NC(=O)Nc2ccc3c(c2)C(=O)N([C@H](C)CO)C[C@@H](C)[C@H](CN(C)C(=O)NC2CCCCC2)OCCCC[C@@H](C)O3)cc1,inactive
10,Cc1ccc(S(=O)(=O)N(C)C[C@H]2OCCCC[C@@H](C)Oc3ccc(NC(=O)Cc4ccccc4)cc3C(=O)N([C@@H](C)CO)C[C@@H]2C)cc1,inactive
11,C[C@@H]1CCCCO[C@H](CN(C)C(=O)Cc2ccccc2)[C@@H](C)CN([C@H](C)CO)C(=O)c2cc(NC(=O)Cc3ccccc3)ccc2O1,inactive
12,C[C@H](CO)N1C[C@H](C)[C@@H](CN(C)Cc2ccc3c(c2)OCO3)Oc2ccc(NC(=O)Nc3ccc(C(F)(F)F)cc3)cc2CC1=O,active
13,C[C@@H]1CN([C@H](C)CO)C(=O)Cc2cc(NC(=O)Nc3ccc(F)cc3)ccc2O[C@H]1CN(C)CC1CCCCC1,active
14,C[C@H](CO)N1C[C@H](C)[C@@H](CN(C)Cc2ccc(-c3ccccc3)cc2)Oc2ccc(NC(=O)Nc3ccc(F)cc3)cc2CC1=O,active
15,COc1ccc2c3c([nH]c2c1)[C@@H](CO)N(C[C@]13CN(CC2CCOCC2)C1)C(=O)Nc1c(noc1C)C,inactive
16,O=S(=O)(c1cccc2cnccc12)N1CCCNCC1,active
17,Cc1noc(C)c1S(=O)(=O)N(C)C[C@H]1OCCCC[C@@H](C)Oc2ccc(NC(=O)Nc3ccc(F)cc3)cc2C(=O)N([C@H](C)CO)C[C@@H]1C,inactive
18,COc1ccc(NC(=O)N(C)C[C@@H]2OCCCC[C@H](C)Oc3ccc(NC(=O)Nc4ccc5c(c4)OCO5)cc3C(=O)N([C@@H](C)CO)C[C@H]2C)cc1,inactive
19,COc1ccc(S(=O)(=O)N(C)C[C@H]2OCCCC[C@H](C)Oc3ccc(NS(=O)(=O)c4ccc(Cl)cc4)cc3C(=O)N([C@H](C)CO)C[C@H]2C)cc1,active
20,COc1ccc(NC(=O)Nc2ccc3c(c2)C(=O)N([C@@H](C)CO)C[C@@H](C)[C@H](CN(C)Cc2ccc(C(F)(F)F)cc2)O3)cc1,inactive
21,Cc1ccc(S(=O)(=O)N2C[C@@H](O)COC[C@H]3O[C@H](CC(=O)N[C@@H]4CCN(Cc5ccccc5)C4)CC[C@@H]32)cc1,inactive
22,C[C@@H]1CN([C@H](C)CO)C(=O)c2cc(NC(=O)CCCCCC(=O)Nc3ccccc3N)ccc2O[C@H]1CN(C)Cc1ccccc1,inactive
23,C[C@@H]1CN([C@H](C)CO)C(=O)c2cc(C#Cc3cccc(F)c3)cnc2O[C@@H]1CN(C)Cc1ccccn1,inactive
24,C[C@@H]1CN([C@@H](C)CO)C(=O)Cc2cc(NC(=O)Cc3cn(C)c4ccccc34)ccc2O[C@@H]1CN(C)CC1CCCCC1,active
25,Cn1cc(CN2CCC3(CC2)CNC(=O)CO3)cn1,inactive

row,Compound,cytotoxicity call
1,C[C@H]1CN([C@@H](C)CO)S(=O)(=O)c2ccc(C#Cc3ccncc3)cc2O[C@H]1CN(C)C(=O)C1CCCCC1,inactive
2,C[C@@H]1CCCCO[C@@H](CN(C)S(=O)(=O)c2ccccc2)[C@@H](C)CN([C@H](C)CO)C(=O)c2cc(NC(=O)Nc3ccc(C(F)(F)F)cc3)ccc2O1,inactive
3,C[C@@H]1CCCCO[C@H](CN(C)S(C)(=O)=O)[C@H](C)CN([C@@H](C)CO)C(=O)c2cc(NC(=O)CCCN(C)C)ccc2O1,inactive
4,Cc1noc(C)c1NC(=O)N(C)C[C@@H]1OCCCC[C@@H](C)Oc2ccc(NC(=O)Nc3ccc(C(F)(F)F)cc3)cc2C(=O)N([C@H](C)CO)C[C@@H]1C,inactive
5,C[C@H](CO)N1C[C@H](C)[C@H](CN(C)S(=O)(=O)c2cccs2)Oc2c(NC(=O)c3ccncc3)cccc2C1=O,inactive
6,O=C(C[C@H]1C=C[C@@H](NC(=O)C2CC2)[C@@H](CO)O1)NCCCN1CCOCC1,inactive
7,C[C@H](CO)N1C[C@H](C)[C@@H](CN(C)Cc2ccc(C(F)(F)F)cc2)Oc2ccc(NC(=O)Nc3ccc(F)cc3)cc2C1=O,active
8,C[C@@H]1CN([C@@H](C)CO)C(=O)c2cc(NC(=O)c3ccccc3)ccc2O[C@@H](C)CCCCO[C@H]1CN(C)C(=O)Nc1cccc2ccccc12,active
9,O=C(O)[C@H]1CCS(=O)(=O)C1,inactive
10,CC(=O)O[C@H]1[C@H](Oc2cc(O)cc(O)c2C(=O)c2cc(O)cc(O)c2)O[C@H](CO)[C@@H](OC(=O)c2ccccc2)[C@@H]1O,inactive
11,C[C@@H]1CCCCO[C@H](CN(C)CC2CCCCC2)[C@H](C)CN([C@H](C)CO)C(=O)c2cc(NS(=O)(=O)c3ccc(F)cc3)ccc2O1,inactive
12,CCS(=O)(=O)N1C[C@]2(CN(C2)C(=O)Nc2ccc(cc2F)F)c2c(n(c3cc(ccc23)OC)C)[C@@H]1CO,inactive
13,Cc1ccc(S(=O)(=O)Nc2ccc3c(c2)C(=O)N([C@@H](C)CO)C[C@@H](C)[C@@H](CN(C)C(=O)CCC(F)(F)F)OCCCC[C@@H](C)O3)cc1,inactive
14,C[C@H](CO)N1C[C@H](C)[C@H](CN(C)CC2CCCCC2)Oc2ccc(NC(=O)Cc3cn(C)c4ccccc34)cc2CC1=O,inactive
15,C[C@@H]1CN([C@@H](C)CO)C(=O)c2cc(NC(=O)C3CCCCC3)ccc2O[C@H]1CN(C)C(=O)Nc1cccc2ccccc12,inactive
16,COc1ccc(CN(C)C[C@@H]2OCCCC[C@@H](C)Oc3ccc(NC(=O)Nc4c(C)noc4C)cc3C(=O)N([C@@H](C)CO)C[C@@H]2C)cc1,inactive
17,C[C@H](N[P@@](=O)(OC[C@H]1O[C@@H](n2ccc(N)nc2=O)C(F)(F)[C@@H]1O)Oc1ccccc1)C(=O)OCc1ccccc1,inactive
18,C[C@H](CO)N1C[C@H](C)[C@@H](CN(C)C(=O)Nc2cccc3ccccc23)Oc2ccc(NC(=O)Nc3ccc4c(c3)OCO4)cc2C1=O,inactive
19,C[C@@H]1CN([C@H](C)CO)C(=O)c2cc(NC(=O)CCC(F)(F)F)ccc2O[C@@H]1CN(C)Cc1ccc(Cl)c(Cl)c1,inactive
20,C[C@H]1CN([C@@H](C)CO)C(=O)Cc2cc(NS(C)(=O)=O)ccc2O[C@@H]1CN(C)S(=O)(=O)c1cccs1,inactive
21,c1ccc(CNC2CCCCC2)nc1,inactive
22,C[C@@H]1CN([C@@H](C)CO)C(=O)c2c(c3ccccc3n2C)-c2ccccc2CO[C@H]1CN(C)Cc1ccc(C(F)(F)F)cc1,inactive
23,O=C(O)CCCN1C(=O)c2cccc3cccc(c23)C1=O,inactive
24,COc1ccc(NC(=O)Nc2ccc3c(c2)C(=O)N([C@@H](C)CO)C[C@H](C)[C@H](CN(C)Cc2ccc4c(c2)OCO4)OCCCC[C@@H](C)O3)cc1,inactive
25,Nc1ncnc2c1ncn2[C@@H]1O[C@H](COP(=O)(O)O)[C@@H](O)[C@H]1O,inactive

row,Compound,cytotoxicity call
1,O=C(C[C@H]1C[C@H]2c3cc(NC(=O)NC4CCCC4)ccc3O[C@H]2[C@H](CO)O1)NCc1ccc(Oc2ccccc2)cc1,active
2,CC(C)CC#Cc1cnc2c(c1)C(=O)N([C@@H](C)CO)C[C@@H](C)[C@@H](CN(C)C(=O)c1ccc3c(c1)OCO3)O2,inactive
3,Cc1ccc(S(=O)(=O)N(C)C[C@@H]2Oc3ccc(NC(=O)C4CC4)cc3C(=O)N([C@@H](C)CO)C[C@@H]2C)cc1,inactive
4,C[C@@H]1CCCCO[C@@H](CN(C)Cc2ccc(C(F)(F)F)cc2)[C@H](C)CN([C@H](C)CO)C(=O)c2cc(N(C)C)ccc2O1,inactive
5,Cc1ccc(S(=O)(=O)N[C@@H]2C=C[C@H](CC(=O)NCCN3CCCCC3)O[C@H]2CO)cc1,inactive
6,C[C@@H]1CCCCO[C@@H](CN(C)S(=O)(=O)c2cccs2)[C@H](C)CN([C@@H](C)CO)C(=O)c2cc(NC(=O)c3ccccc3)ccc2O1,inactive
7,C[C@@H]1CN([C@H](C)CO)C(=O)c2cc(NC(=O)C3CC3)ccc2O[C@@H]1CN(C)S(=O)(=O)c1ccc(Cl)cc1,inactive
8,O=C(CN1C(=O)c2cccc3cccc(c23)C1=O)N1CCN(CCN2C(=O)[C@@H]3[C@@H](C2=O)[C@@H]2C=C[C@@H]3C2)CC1,inactive
9,C[C@H](CO)N1C[C@H](C)[C@H](CN(C)Cc2ccc(C(F)(F)F)cc2)Oc2ccc(NC(=O)Nc3ccc(F)cc3)cc2C1=O,inactive
10,C[C@@H]1CCCCO[C@H](CN(C)C(=O)c2ccccc2)[C@@H](C)CN([C@@H](C)CO)C(=O)c2cc(NC(=O)Cc3ccccc3)ccc2O1,inactive
11,C[C@@H](O)C#Cc1cnc2c(c1)C(=O)N([C@@H](C)CO)C[C@H](C)[C@@H](CN(C)C(=O)CN1CCOCC1)O2,inactive
12,C[C@H](CO)N1C[C@H](C)[C@H](CN(C)Cc2ccc(Oc3ccccc3)cc2)Oc2ccc(NC(=O)CCCN(C)C)cc2CC1=O,inactive
13,COc1ccc(C#Cc2ccc3c(c2)[C@]2(C(=O)N3)[C@H](C(=O)N3CCN(c4ncccn4)CC3)[C@H]3C(=O)O[C@H](c4ccccc4)[C@H](c4ccccc4)N3[C@@H]2c2ccc(OCCO)cc2)cc1,inactive
14,C[C@H](CO)N1C[C@H](C)[C@H](CN(C)Cc2ccc(Oc3ccccc3)cc2)Oc2cc(Br)ccc2S1(=O)=O,inactive
15,C[C@@H]1CCCCO[C@H](CN(C)Cc2ccc(C(F)(F)F)cc2)[C@H](C)CN([C@@H](C)CO)C(=O)c2cc(NS(=O)(=O)c3cccs3)ccc2O1,active
16,C[C@@H]1CN([C@H](C)CO)C(=O)c2cc(C#Cc3ccccc3)cnc2O[C@H]1CN(C)C(=O)CCN1CCCCC1,inactive
17,C[C@@H]1CCCCO[C@H](CN(C)C(=O)Nc2cccc3ccccc23)[C@@H](C)CN([C@H](C)CO)C(=O)c2cc(NS(=O)(=O)c3ccccc3)ccc2O1,inactive
18,C[C@@H]1CCCCO[C@H](CN(C)S(=O)(=O)c2cccs2)[C@@H](C)CN([C@@H](C)CO)C(=O)c2cc(NC(=O)c3ccccc3)ccc2O1,inactive
19,NCC(=O)OCc1ccccc1,inactive
20,COc1ccc(S(=O)(=O)N(C)C[C@H]2Oc3ccc(NC(=O)CCC(F)(F)F)cc3CC(=O)N([C@H](C)CO)C[C@H]2C)cc1,inactive
21,C[C@@H]1CN([C@H](C)CO)C(=O)c2cccc(NC(=O)Nc3cccc4ccccc34)c2O[C@@H]1CN(C)S(=O)(=O)c1ccccc1,inactive
22,Cc1ccc(S(=O)(=O)Nc2ccc3c(c2)C(=O)N([C@H](C)CO)C[C@H](C)[C@@H](CN(C)Cc2ccc(Cl)c(Cl)c2)OCCCC[C@@H](C)O3)cc1,inactive
23,Cc1noc(C)c1S(=O)(=O)N(C)C[C@@H]1OCCCC[C@H](C)Oc2ccc(NC(=O)Nc3cccc4ccccc34)cc2C(=O)N([C@H](C)CO)C[C@@H]1C,inactive

# From the antibiotic and cytotoxicity screens of Wong et al. (2023)
